Screening results deposited in PubChem by National Center for Advancing Translational Sciences (NCATS).
Sampled rows, rich in hits. Any-hit rate of the full collection: about 10%.
G9a inh – G9a (human) methyltransferase inhibition. G9a H3K9 monomethylation, AlphaScreen, 2 h. Potency, µM (doses to about 102 µM), for inactives: at the top dose activity, negative = inhibition, most hits filed as inhibitors. actives 8.8% (n = 350,000). AID 504332; further: on the % scale 0 is the no-effect control and ±100 the full control effect; nearly all actives have a fitted effect of over 75% in size
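Chemiluminescent proximity detection of H3K9 monomethylation, read after 10 min bead incubation in the dark. Reaction: 20 nM G9a, 500 nM biotin-H3K9 peptide, 20 uM SAM cofactor, 2 h, room temperature, following 15 min enzyme-compound preincubation.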
BAZ2B block – BAZ2B (human) inhibition. Q9UIF8. AlphaScreen BAZ2B-H3K14Ac peptide displacement. Potency, µM (top dose mostly 114 µM), without a hit: at the top dose activity change, negative = inhibition, actives largely listed as inhibitors. actives 4.4% (n = 360,000). AID 504333; further: on the % scale 0 is the no-effect control and ±100 the full control effect; nearly all actives have a fitted effect of over 60% in size
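BAZ2B (50 nM) with biotin-H3(5-23)K14Ac peptide (50 nM) in PBS pH 7.4, 0.01% Tween-20, preformed 30 min, then compound 30 min at room temperature; top concentration 110uM. AlphaScreen streptavidin donor/nickel chelate acceptor beads (10 ug/mL final), 20 min dark, signal read.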
L3MBTL1 block – inhibitors of human L3MBTL1; Q9Y468; AlphaScreen L3MBTL1–H3K9me1 peptide binding; Potency, µM (series often up to 57.1 µM), without a hit: at the top dose activity, negative = inhibition, most hits filed as inhibitors; actives 0.66% (n = 230,000); AID 485360; further: on the % scale 0 is the no-effect control and ±100 the full control effect; nearly all actives have a fitted effect of over 60% in size
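AlphaScreen assay: L3MBTL1 (50 nM final) was preincubated 30 min at room temperature with biotinylated H3(1-15)K9me1 peptide (75 nM final), then 30 min with library compounds; streptavidin donor and nickel chelate acceptor beads (10 ug/mL final) added, 30 min dark.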
GLS inhibitor – blocks human kidney-isoform glutaminase activity. O94925. GLS enzymatic activity, qHTS titration. Potency, µM (highest dose often 45.5 µM), for inactives: at the top dose activity change, negative = inhibition, hits mostly inhibitors. actives 0.21% (n = 410,000); further: on the % scale 0 is the no-effect control and ±100 the full control effect
Target sequence (O94925 whole entry, looked up, canonical isoform): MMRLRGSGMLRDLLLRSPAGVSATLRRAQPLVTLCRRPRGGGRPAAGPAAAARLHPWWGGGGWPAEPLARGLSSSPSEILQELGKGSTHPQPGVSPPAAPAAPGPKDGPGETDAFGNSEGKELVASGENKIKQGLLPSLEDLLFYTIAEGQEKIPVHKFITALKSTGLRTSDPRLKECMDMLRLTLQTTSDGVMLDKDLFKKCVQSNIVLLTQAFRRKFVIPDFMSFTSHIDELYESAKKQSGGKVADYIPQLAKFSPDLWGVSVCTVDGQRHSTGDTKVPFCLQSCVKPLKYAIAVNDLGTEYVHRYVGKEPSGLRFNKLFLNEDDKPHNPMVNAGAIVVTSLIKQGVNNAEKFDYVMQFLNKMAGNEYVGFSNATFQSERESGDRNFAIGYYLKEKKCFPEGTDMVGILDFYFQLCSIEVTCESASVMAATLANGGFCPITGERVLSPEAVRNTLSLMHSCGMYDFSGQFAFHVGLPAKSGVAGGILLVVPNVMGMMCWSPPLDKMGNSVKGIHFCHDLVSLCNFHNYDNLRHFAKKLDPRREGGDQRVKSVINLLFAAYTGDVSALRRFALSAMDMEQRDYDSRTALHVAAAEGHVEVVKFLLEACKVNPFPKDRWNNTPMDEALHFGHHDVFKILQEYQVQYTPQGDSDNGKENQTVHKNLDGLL
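hKGA; 45 mM KH2PO4 pH 8.2 + 0.02% Tween-20; cpd via pin tool; 1 mM Gln soln; GluOx/HRP/Amplex Red; RT 30 min; fluor. t0 & final.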
JMJD2A Tudor – inhibitors of human JMJD2A Tudor domain. Potency, µM (highest dose often 114 µM), for the others: at the highest dose activity change, negative = inhibition, usual class: inhibitors. O75164. AID 504339. actives 4.4% (n = 390,000). AlphaScreen JMJD2A-Tudor / H3K4me3 peptide binding; further: on the % scale 0 is the no-effect control and ±100 the full control effect; nearly all actives have a fitted effect of over 50% in size
HP1b binding inh – HP1-beta chromodomain-methylated histone interaction inhibition; Potency, µM (highest dose often 114 µM), inactives show at the highest dose activity change, negative = inhibition, actives largely listed as inhibitors; P83916; AlphaScreen HP1-beta / biotin-H3K9me3 peptide binding; actives 0.56% (n = 390,000); further: nearly all actives have a fitted effect of over 70% in size
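Compound inhibition of the preformed complex between 50 nM HP1-beta and 50 nM biotinylated H3K9me3 peptide was read by AlphaScreen. Buffer was PBS pH 7.4 with 0.01% Tween-20. Incubations ran 30 min at room temperature, with 10 ug/mL donor/acceptor beads.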
* = called active by the depositor; ? = inconclusive; . = no result shown; ! = not confirmed by another sample; [ ] = another dose, or the depositor's remark. The call rests on the fitted dose curve; in most records, active means well fitted curve in the direction sought with a large enough effect; inconclusive means small, poorly fitted or top-dose-only effect, or another doubt; inactive means no such curve, though single readings can be large; an effect the other way counts as inactive or inconclusive. Potency means the concentration at half of the fitted maximal effect.

SMILES	G9a inh	BAZ2B block	L3MBTL1 block	GLS inhibitor	JMJD2A Tudor	HP1b binding inh
CCOc1ccc(NS(=O)(=O)c2cc3c(cc2C)N(C)CCO3)cc1	0.5%	-31.7%	-8.4%	29.3%	?	-13.2%
CCCCC(CC)CO (stereo unspecified)	.	.	-8.0%	0.5%	-15.0%	9.1%
Cc1ccc(-n2c(=O)c3oc4ccccc4c3n(CC(=O)Nc3ccc(F)c(Cl)c3)c2=O)cc1C	3.3%[59 µM]	-13.0%	.	-3.7%	2.9%	35.9%
COc1ccc(OC)c(NC(=O)c2nnn(CC(=O)Nc3ccc(C(C)C)cc3)c2N)c1	-36.0%[59 µM]	5.2%[57.1 µM]	.	4.0%	-19.7%	20.1%
COc1ccc2nc(NC(=O)CNS(=O)(=O)c3cccs3)sc2c1	10.2%[12.7 µM]	-7.2%	.	14.9%	-27.4%	1.4%
O=[S+]([O-])(/C=C/c1nc(Nc2cc(F)cc(F)c2)c2ncn(CC(F)F)c2n1)c1ccccc1	.	.	.	.	-15.1%	.
CS(=O)(=O)OCCCNCCCOS(C)(=O)=O	.	.	.	2.7%	.	.
NC(N)=NC(=O)Cc1c(Cl)cccc1Cl	12.6µM*!	6.7%	2.6%	-1.3%	6.5%	37.3%
CN1CCN(CC(=O)Nc2nc3ccccc3s2)CC1	35.5µM*	70.8µM*	0.0%	-8.9%	28.2µM*	?
COc1ccc(C)cc1NC(=O)C(=O)NCCc1csc(-c2ccc(C)cc2)n1	1.1%[59 µM]	5.5%	.	-4.6%	-12.6%	16.2%[57 µM]
COc1ccc(-c2nnc(SCC(=O)Nc3ccc(Cl)cc3)s2)cc1	2.3%[59 µM]	10.6%	.	1.0%	4.5%	22.7%[57 µM]
CC(C)(CO)NC(=S)NCc1ccco1	39.8µM*	-6.6%	-4.0%	11.3%	-13.1%	8.5%
O=c1ccccn1CCOc1ccccc1Cl	21.1%[59 µM]	8.0%	-3.0%	14.7%	-11.9%	11.7%
COc1ccccc1CNc1ncnc2ccc(-c3ccccc3C#N)cc12	-41.3%[0.501 µM]	.	.	.	.	.
CSc1nc2ccc(NC(=O)c3ccccn3)cc2s1	?	2.0%	.	-14.3%	28.2µM*	16.7%
Cc1ccc(NC(=O)C2CC2c2ccccc2)c([N+](=O)[O-])c1 (stereo unspecified)	39.8µM*	?	-18.6%	-1.9%	?	-10.9%
Cc1nn(CCC(=O)NNC(=S)Nc2cccc(Cl)c2)c(C)c1[N+](=O)[O-]	8.91µM*	-2.3%	12.6%	29.7%	-12.7%	-11.9%
CCOC(=O)c1cnc(-n2[nH]c(C)c(Cc3ccccc3)c2=O)[nH]c1=O	33.4%[12.7 µM]	2µM*	2.82µM*	-3.2%	7.94µM*	61.3%
N#Cc1c(C(F)(F)F)cc(-c2ccc(Cl)c(Cl)c2)nc1SCCN1CCOCC1	56.2µM*	-5.8%	3.8%	-5.5%	-5.7%	33.3%
Clc1cccc(Cl)c1CNCCCSc1ncccn1	.	-7.6%	3.8%	4.8%	-11.0%	44.9%
N#Cc1ccc(CN2CCCC3(CCN(C(=O)c4cnccn4)CC3)C2)cc1	-1.0%[12.7 µM]	.	.	.	.	.
CCc1ccc(-n2c(C)nc3cc(C(=O)NCc4cccnc4)ccc32)cc1	50.1µM*	-22.3%	-1.6%	-5.6%	-30.5%	22.3%
CCc1cccc(OCC(=O)Nc2ccc(S(=O)(=O)Nc3ncccn3)cc2)c1	-44.2%[59 µM]	-0.3%	.	0.9%	-5.5%	26.1%
O=C(Nc1sc2c(c1C(=O)NCc1ccccc1)CCCC2)c1cc(=O)c2cc(Cl)ccc2o1	-42.7%[59 µM]	-1.3%	.	-0.4%	-19.1%	1.8%
Cn1c(N)c(C(=O)CSc2nnc(-c3cccs3)n2C2CC2)c(=O)[nH]c1=O	50.1µM*	4.1%	-6.9%	-7.8%	-11.0%	18.7%
SMILES	G9a inh	BAZ2B block	L3MBTL1 block	GLS inhibitor	JMJD2A Tudor	HP1b binding inh
CCOC(=O)c1sc(NNC(=O)c2ccc(C)cc2)nc1C	?	-3.1%	-7.4%	1.26µM*	-12.4%	38.4%
NC(=O)CSc1nnc(NC(=O)c2ccc(S(=O)(=O)N3CCOCC3)cc2)s1	.	-4.5%	.	-1.6%	-1.4%	38.3%
CC(OC(=O)C1=Cc2ccccc2OC1)C(=O)NCC1CCCO1 (stereo unspecified)	.	.	.	-22.3%	22.4µM*	?
Cc1nnsc1C(=O)Oc1ccccc1Cl	?	1.8%	.	-0.3%	15.6%	68.3%
CC1CCCCN1C(=O)CSc1nnc(-c2ccco2)n1C (stereo unspecified)	-2.3%	-2.6%	.	5.5%	0.7%	19.2%
CC(=O)N1CCc2c(sc3c2c(=O)n(-c2ccccc2)c(=O)n3CC(=O)Nc2ccccc2)C1	5.7%[59 µM]	-1.7%	.	0.9%	79.4µM*	9.2%
O=C(O)/C=C/C(=O)Nc1ccccc1SC(F)(F)F	8.91µM*	0.7%	?	-1.2%	-19.5%	26.9%
O=C(CSc1nnc(NC(=O)C2CCC2)s1)Nc1ccc(N2CCOCC2)cc1	50.1µM*	-8.0%	-5.2%	10.1%	-9.9%[57.1 µM]	-17.2%
O=[N+]([O-])/C(C(Cl)=C(Cl)Cl)=C(/NC1CC1)Sc1ccccc1	39.8µM*	-23.6%	.	18.5%	?	30.8%
COc1ccc(/C=N\NC(=O)c2ccc(F)cc2)cc1COc1ccccc1C(N)=O	35.5µM*	-22.8%	.	-3.2%	-9.7%	34.9%
Nc1nc(CN2CCN(c3ccccn3)CC2)nc(Nc2ccc(F)cc2)n1	?	50.1µM*	.	-4.7%	50.1µM*	22.2%
COc1cc(-c2cc(C(=O)Nc3cccc(S(=O)(=O)N(C)C)c3)c3ccccc3n2)cc(OC)c1OC	1.4%	1.3%	.	-1.4%	-4.5%	16.1%
COc1ccc(-c2n[nH]c(=S)n2N)c(OC)c1	6.31µM*	.	5.7%	-16.4%	7.08µM*	?
CCCCCC(O)C=CC1C(O)CC(O)C1CC=CCCCC(=O)O (stereo unspecified)	.	.	.	0.5%	.	.
